From PubChem BioAssay AID1347165 (National Center for Advancing Translational Sciences (NCATS), 2019)
The whole screen tested about 220,000 compounds, of which about 5,700 (2.6%) were called active. Where a call stands in place of a potency, no number is given. Inconclusive results (about 18%) are left out. Calls follow the shape of the dose curve; as a rule, active = well fitted inhibition curve with a large enough effect; inconclusive = small, poorly fitted or top-dose-only effect; inactive = no such curve, though single readings can be large or run the other way. The full list was thinned out, with actives kept by preference.

The compounds below were run against Lysine-specific demethylase 5B (Homo sapiens) (UniProt Q9UGL1) (assay: Primary screen for KDM5B Histone Demethylases FDH-coupled qHTS). Conditions: FDH-coupled NADH fluorescence (FDH is formaldehyde dehydrogenase); series mostly up to 57.7 µM.
Summary of the method: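 Here, H3K4me3 peptide (12.5 µM in substrate mix) is demethylated by KDM5BΔAP, 200 nM final, after 10 min compound exposure. Formaldehyde product is coupled through FDH (0.25 U/mL in mix) to NADH fluorescence; 30-min ΔRFU feeds dose-response curves.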
Also: nearly all actives have a fitted effect of over 70% in size.
Potency is read from the fitted curve at half-maximal effect.

Lysine-specific demethylase 5B (Homo sapiens), sequence (Q9UGL1 whole entry, looked up): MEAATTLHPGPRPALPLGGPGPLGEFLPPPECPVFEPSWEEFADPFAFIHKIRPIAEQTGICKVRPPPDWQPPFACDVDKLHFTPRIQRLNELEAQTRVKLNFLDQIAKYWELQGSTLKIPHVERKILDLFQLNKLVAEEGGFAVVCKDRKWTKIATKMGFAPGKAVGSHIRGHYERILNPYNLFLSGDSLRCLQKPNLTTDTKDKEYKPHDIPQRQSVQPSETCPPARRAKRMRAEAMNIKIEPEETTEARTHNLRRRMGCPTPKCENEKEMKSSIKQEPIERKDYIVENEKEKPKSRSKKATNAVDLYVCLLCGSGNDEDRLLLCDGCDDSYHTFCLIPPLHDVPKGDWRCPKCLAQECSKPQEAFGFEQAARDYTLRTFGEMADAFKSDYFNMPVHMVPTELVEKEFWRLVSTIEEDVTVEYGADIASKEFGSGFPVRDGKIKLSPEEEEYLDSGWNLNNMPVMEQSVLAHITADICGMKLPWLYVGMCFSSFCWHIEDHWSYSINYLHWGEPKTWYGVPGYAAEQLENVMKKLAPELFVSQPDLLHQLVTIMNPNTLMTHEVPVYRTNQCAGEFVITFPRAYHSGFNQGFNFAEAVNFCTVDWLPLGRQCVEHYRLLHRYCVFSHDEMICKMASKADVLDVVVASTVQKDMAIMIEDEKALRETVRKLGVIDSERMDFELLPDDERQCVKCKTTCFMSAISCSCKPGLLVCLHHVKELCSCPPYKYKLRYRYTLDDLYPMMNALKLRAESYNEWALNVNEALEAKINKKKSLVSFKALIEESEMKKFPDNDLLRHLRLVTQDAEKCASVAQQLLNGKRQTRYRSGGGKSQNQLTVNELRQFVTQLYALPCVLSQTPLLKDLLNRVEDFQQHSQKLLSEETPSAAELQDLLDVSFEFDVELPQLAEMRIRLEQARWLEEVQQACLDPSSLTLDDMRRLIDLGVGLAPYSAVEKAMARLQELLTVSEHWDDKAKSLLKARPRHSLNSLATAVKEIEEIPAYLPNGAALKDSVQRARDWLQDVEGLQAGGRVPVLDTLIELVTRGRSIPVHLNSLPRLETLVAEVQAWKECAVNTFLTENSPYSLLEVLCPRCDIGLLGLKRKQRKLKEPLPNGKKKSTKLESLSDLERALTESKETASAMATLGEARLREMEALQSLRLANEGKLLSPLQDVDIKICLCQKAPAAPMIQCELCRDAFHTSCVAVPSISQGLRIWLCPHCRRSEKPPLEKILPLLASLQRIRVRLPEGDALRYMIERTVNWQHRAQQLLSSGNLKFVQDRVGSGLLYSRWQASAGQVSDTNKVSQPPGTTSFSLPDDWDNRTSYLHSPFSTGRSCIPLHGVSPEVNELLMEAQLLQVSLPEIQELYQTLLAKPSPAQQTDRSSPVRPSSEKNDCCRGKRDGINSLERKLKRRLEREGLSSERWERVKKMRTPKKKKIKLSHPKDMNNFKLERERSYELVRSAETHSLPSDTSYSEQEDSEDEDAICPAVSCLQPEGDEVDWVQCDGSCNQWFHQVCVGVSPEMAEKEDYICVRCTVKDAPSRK

Compound	Potency
COc1ccc(-c2onc(C)c2C(=O)NCc2ccc3c(c2)OCO3)cc1	inactive
O=C(COC(=O)Cc1ccc(Cl)c(Cl)c1)NCc1ccc(F)cc1	inactive
COc1ccc(-n2c3c(cc(-c4ncnn4-c4ccc(C)cc4C)c2=O)C(=O)CC(C)(C)C3)cc1	inactive
COc1cc(F)ccc1-c1ccc(COc2ccc3c(cnn3CCC(=O)O)c2)cc1	inactive
CSc1ncc(C(=O)NCCCc2ccccc2)c(C)n1	inactive
COCCN1C(=O)c2cccn2CC1CNC(=O)c1cc2ccccc2[nH]1 (stereo not given)	28.2 µM (active)
O=C(c1cc(-c2ccc(O)cc2)on1)N1CCOCC1	inactive
COc1ccc2c(C)c(CC(=O)NCc3ccco3)c(=O)oc2c1	inactive
Cc1cccc(C(=O)N2CCC(OC3CCN(Cc4ccccc4)CC3)CC2)c1	inactive
O=C(N[C@@H]1CCOC[C@H]1Oc1ccccn1)c1cc(C2CC2)no1	inactive
COc1ccc(OC)c(S(=O)(=O)N2CCCC(C(=O)NCCc3ccccc3)C2)c1 (stereo not given)	inactive
CCC(=O)c1ccc(OC(=O)c2nn(C(C)C)c(=O)c3ccccc23)cc1	inactive
COC(=O)c1ccc(OCc2cccc(C#N)c2)c(OC)c1	inactive
N[C@@H]1CC[C@H](C(=O)N2CCN(CCCOc3ccc(F)cc3)CC2)C1	inactive
COc1cc(C(=O)N2CCC(c3ccncc3)CC2)cc(OC)c1OC	inactive
COC(=O)c1sccc1S(=O)(=O)Nc1ccc(OC)cc1	inactive
CCCc1nnc2sc(-c3ccc4c(c3)OCCO4)nn12	inactive
CCCS(=O)(=O)N1Cc2c(ncn2Cc2ccc(Cl)cc2)C[C@H]1C(=O)OC	inactive
Cc1ccccc1CNC(=O)CN1C(=O)C2(CCNCC2)Nc2ccccc21	14.1 µM (active)
CCc1ccc(C(=O)C(C)Sc2nc3ccccc3c(=O)n2CCC(=O)OC)cc1 (stereo not given)	inactive
CCCC1(CCC)NC(=O)N(Cc2ncc(-c3ccccc3)o2)C1=O	inactive
CCc1nc2nccc(-c3ccco3)n2n1	28.2 µM (active)
Cc1ccc(C(=O)NC2CCSC2=O)cc1C (stereo not given)	inactive
O=C(NCCc1ccc(Cl)cc1)c1ccc2nccn2c1	112 µM (active)
Fc1ccc(Cc2nc3nccc(-c4cc5ccccc5o4)n3n2)cc1	inactive

Compound	Potency
CC(C)(CC(=O)O)CC(=O)N[C@H]1CO[C@H]2[C@@H]1OC[C@@H]2Nc1nccc(-c2ccc3c(c2)OCO3)n1	28.2 µM (active)
CCc1noc(-c2ccn3c(CNC(=O)c4ccco4)nnc3c2)n1	28.2 µM (active)
O=C1c2cc(N3CCOCC3)nc(-c3cccnc3)c2CN1C1COC1	31.6 µM (active)
COc1ccc(OC2CCN(C(C)=O)CC2)c(C(=O)N(C)Cc2ccc3nccnc3c2)c1	inactive
Cc1ccc(CNC(=O)c2nn(C)c(=O)c3ccccc23)cc1	inactive
CCN(CC)Cc1cnc2c(C(=O)NCc3ccsc3)cnn2c1	inactive
COc1ccc(NC(=O)CSc2nccn2-c2cccc(C(F)(F)F)c2)cc1	inactive
CNc1nc(C(=O)NCc2ccc3[nH]c(-c4ccc(F)cc4)c(C)c3c2)cs1	5.62 µM (active)
CC(C)(C)Sc1ccc2nn(CC(=O)NCc3ccccc3Cl)c(=O)n2n1	inactive
Fc1ccc(CNC[C@H]2Cn3c(-c4ccc5c(c4)OCCO5)cnc3CO2)cc1	inactive
O=[S+]([O-])(Nc1ccccc1)c1ccc2c(c1)OCCN(Cc1cccs1)C2	inactive
Cc1nc(Cc2nn3c(-c4cc(Cl)ccc4F)nnc3s2)cs1	inactive
COc1ccc(C(=O)OCC(=O)NCC(F)(F)F)cc1	inactive
COc1ccc(CN[C@@H]2CCC[C@@H](C(=O)NCc3cc(C)on3)CC(=O)N(C)C2)cn1	inactive
COc1ccc(OC)c(NC(=O)c2nc3ccccc3nc2N2CCCC2)c1	inactive
Cc1ccccc1CNC(=O)c1ccc2c(c1)CCCC2	inactive
c1ccc2c(c1)CCN2C1CN(Cc2cccc3ccccc23)C1	100 µM (active)
Cc1noc(-c2cccn3c(CNC(=O)c4ccco4)nnc23)n1	28.2 µM (active)
Cc1cc(C)cc(-c2nnc(SCC(=O)N3CCCC(C)C3)o2)c1 (stereo not given)	inactive
Cc1cccc(N2CCN(C(=O)c3cnc(N4CCCC4)nc3C)CC2)c1C	inactive
O=C(CSc1nc2ccccc2s1)Nc1ccc2c(c1)CCC2	inactive
CN(CC1CCN(CCc2cccc(F)c2)CC1)C(=O)c1cn2cccnc2n1	28.2 µM (active)
CC(C)NC(=O)C1(CCO)CCN(c2ncccn2)C1 (stereo not given)	31.6 µM (active)
Cc1nc(-c2ccccc2)n(CC(=O)NCc2ccc(F)cc2)c(=O)c1CCO	inactive
COc1ccccc1C(=O)N1CCC2(CC1)CC(=O)c1ccccc1O2	31.6 µM (active)

Compound	Potency
Cc1ccc(C(=O)N2C[C@@H](COc3ccccc3)[C@H](C(N)=O)C2)cc1	inactive
O=C(NCc1ccc2c(c1)OCO2)c1noc(-c2ccc(F)cc2)n1	inactive
O=C(NCCn1c(-c2ccccc2)nc2ccccc21)NCc1ccccc1	inactive
COC(=O)COc1cccn2c(=O)c(-c3cc(C)n(-c4ccc(C)cc4C)n3)c(C)nc12	28.2 µM (active)
CCOC(=O)CN1C(=O)C2(CC(=O)Nc3[nH]ncc32)c2ccccc21 (stereo not given)	inactive
COc1cccc(N2C(=O)NC(=NC3CCCC3)C23CCN(C(=O)c2ccc(C)cc2)C3)c1 (stereo not given)	inactive
Cc1ccc(N2CCN(C(=O)CCc3c(C)nc4c(c3C)c(=O)n(C)c(=O)n4C)CC2)c(C)c1	inactive
Cc1ccc(C(=O)C(C)Sc2nnc3ccccn23)cc1 (stereo not given)	inactive
COc1ccccc1C1=NS(=O)(=O)N(C)C(C(=O)N2CCN(Cc3ccccc3)CC2)=C1	inactive
Cc1ccc(OCc2nc(C3CCN(C(=O)CCc4nc5ccc(Cl)cc5[nH]4)CC3)no2)cc1	inactive
CCn1cnnc1CC1CCN(C(=O)c2cc(-c3ccc(F)cc3)nc3ccccc23)CC1	22.4 µM (active)
COc1ccc(N2C(=O)C(C)CS2(=O)=O)cc1S(=O)(=O)Nc1ccc(N2CCCC2)cc1 (stereo not given)	inactive
CCOc1ccc(CN(C)CC(O)COc2ccc(C)cc2C)cc1OC (stereo not given)	inactive
CCCn1nc(C(=O)OCc2nc(N)nc(Nc3ccccc3C)n2)c2ccccc2c1=O	inactive
COCC(=O)N(C1CCOCC1)C1CCN(C(=O)c2cccc(OC)c2)CC1	inactive
COc1ccc(CC(=O)NC[C@@H]2C=C(C)[C@H](Cc3nc4ccncc4[nH]3)C[C@H]2C(C)C)cc1	inactive
CCOc1c(OC)cccc1-c1nc2ccc(-c3ccc(OC)c(OC)c3OC)cc2o1	12.6 µM (active)
Cc1ccc(NC(=O)c2ccc(F)cc2Cl)nc1	inactive
O=C(Cn1ccn2nc(-c3ccc(F)cc3)c(CO)c2c1=O)NC1CCCC1	inactive
CCCCCCCCCCS(=O)(=O)CCSC(=N)N	inactive
CNc1nc(N2CC[C@H](N3CCN(C)CC3)[C@H](CCC(=O)O)C2)ncc1F	14.1 µM (active)
CN(CCc1ccccn1)C(=O)c1ccc(OC2CCN(CCc3ccccc3)CC2)cc1	inactive
Cc1ccc(NC(=O)c2cn3c4c(ccc(Cl)c4c2=O)OC(C)C3)cc1C (stereo not given)	inactive
COc1ccccc1C(=O)N1CCC2(C1)C(=NC1CCCC1)NC(=O)N2c1cccnc1 (stereo not given)	inactive
Cc1ccc(C2=NC3(CCN(C(=O)c4ccc(C#N)cc4)CC3)ON2)cc1	inactive

Compound	Potency
O=C(Nc1c(F)cccc1F)c1cc(-c2ccccn2)nc2ccccc12	inactive
COc1cccc(/C=C/C(=O)c2nc3ccccc3s2)c1OC(F)F	inactive
Cc1cc(C)c(NC(=O)CSc2nc3ccncc3[nH]2)c(C)c1	inactive
CC(=O)NC1(C)CCN(Cc2cnc(-c3ccc4c(ccn4C)c3)s2)CC1	35.5 µM (active)
CCOC(=O)N1CCN(Cc2cc(=O)oc3c(C)c(C)cc(C)c23)CC1	inactive
COc1ccc(C(=O)N[C@H]2C[C@@H](c3nc(-c4ccc(OC)cc4)no3)N(C)C2)cc1	inactive
COc1cccc(-c2nc(COc3ccccc3C#N)cs2)c1	inactive
CCCNc1c(NC(=O)Nc2ccccc2)c(=O)oc2ccccc12	inactive
O=C(c1ccco1)N1Cc2[nH]cnc2C[C@H]1c1nc(-c2ccncc2)no1	inactive
Cc1cccc(OCc2nn3c(CN4CCOCC4)nnc3s2)c1	inactive
CC(Sc1ccc2c(c1)OCCCO2)C(=O)O (stereo not given)	inactive
CN(C)Cc1cn2c(=O)n(C)cc(-c3cccc(OCc4ccccc4)c3)c2n1	inactive
CC(C)NC(=O)N1Cc2[nH]cnc2C[C@H]1c1nc(-c2ccc(Cl)cc2)no1	31.6 µM (active)
CCOC(=O)C(O)(c1ccc(N(CC)C(=O)Nc2ccc(Cl)cc2)cc1)C(F)(F)F (stereo not given)	inactive
COc1ccc(NC(=O)O[C@@H]2CO[C@H]3[C@@H]2OC[C@@H]3NC(=O)NC2CCCCC2)cc1	inactive
Cc1c(C)[n+](=O)c2ccccc2n1[O-]	inactive
COc1ccc(C(=O)N[C@H](c2cnn(C)c2)C2CC(O)C2)c(F)c1F (stereo not given in full)	inactive
CCc1ccc(CN(C)C(=O)c2ccc3oc(-c4cccc(F)c4)nc3c2)nc1	28.2 µM (active)
Cc1occc1C(=O)NC1CCCN(Cc2ccc(CC(C)C)cc2)C1 (stereo not given)	inactive
O=C(c1nc(-c2ccsc2)c2cnccn12)N1CCCC1	35.5 µM (active)
CCCCS(=O)CC(O)CCl (stereo not given)	inactive
O=C(NCc1ccnc2[nH]ccc12)c1ccccn1	inactive
Nc1cc(OCC(F)(F)F)cc(OCC(F)(F)C(F)F)c1	inactive
Cc1cccc(NC(=O)Nc2ccc(OCc3ccccc3)cc2)n1	inactive
O=C(NCCCNC(=O)c1nc2ccccc2c(=O)[nH]1)c1cccnc1	inactive
